A selection: hits, their analogues and other compounds. The true share with any hit is near 3.4%.
FBW7 act – human FBW7 E3 ligase activation, primary screen. Q969H0. AlphaScreen FBW7–phospho-cyclin E peptide binding, activator screen. 650,000 tested, 0.13% active. normalized activity (activation), % at 26.1 µM. AID 1259310; in the data active means normalized activity above about 1.9%;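 further: purified mutant Fbw7 with reduced substrate affinity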
MITF inh – inhibitors of human MITF; AlphaScreen MITF homodimerization, bead proximity signal; inhibition, % at 2.6 µM; 650,000 tested, 0.91% active; AID 1259374; in the data active means inhibition above about 50%;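 further: 0% = vehicle wells with protein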
TEAD-YAP block – TEAD-YAP interaction inhibition; HEK-TIYL cells, TEAD-Gal4/YAP UAS-luciferase luminescence; inhibition, % at 9.12 µM; 640,000 tested, 1.4% active; AID 1259422; in the data active means inhibition above about 32%;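 further: 0% = median of test compound wells and 100% = reference inhibitor wells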
GPR151 ag – activates the human receptor GPR151. Q8TDV0. activation, % at 11.2 µM. 650,000 tested, 1% active. PathHunter beta-arrestin GPR151 cells, luminescence; in the data active means activation above about 4.9%;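 further: 0% = median of compound wells and 100% = cells with positive control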
Target sequence (Q8TDV0 whole entry, looked up): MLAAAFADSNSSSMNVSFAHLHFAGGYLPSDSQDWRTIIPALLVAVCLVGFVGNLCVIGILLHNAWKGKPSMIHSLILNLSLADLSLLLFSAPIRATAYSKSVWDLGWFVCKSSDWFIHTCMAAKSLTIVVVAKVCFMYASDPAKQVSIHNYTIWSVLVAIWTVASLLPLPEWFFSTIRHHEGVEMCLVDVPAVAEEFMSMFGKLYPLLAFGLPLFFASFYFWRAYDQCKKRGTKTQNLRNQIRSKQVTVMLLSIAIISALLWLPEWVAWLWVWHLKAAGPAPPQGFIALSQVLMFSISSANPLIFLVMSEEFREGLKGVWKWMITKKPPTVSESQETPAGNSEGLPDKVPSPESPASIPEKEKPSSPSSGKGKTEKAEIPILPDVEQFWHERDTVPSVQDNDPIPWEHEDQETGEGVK
Numbers without * were called inactive.

SMILES	FBW7 act	MITF inh	TEAD-YAP block	GPR151 ag
Cc1ccccc1C(=O)NC(=S)Nc1cccc(-c2nc3ncccc3o2)c1	0	-12	3	1
Cc1ccc(N2NC3(CCCCCC3)NC2=S)cc1	0	7	-3	0
COC(CNc1cc(-c2ccccc2)nc(-c2ccccn2)n1)OC	-1	12	48*	1
Cc1ccc2c(c1)C(=O)CC(c1ccc3c(c1)OCCO3)O2 (stereo not drawn)	0	-1	-50	1
c1cnc(Nc2nc(Nc3ccc(N4CCOCC4)cc3)c3ncn(-c4ccsc4)c3n2)cn1	0	-8	46*	1
CCOC(=O)N1CCc2c(sc3ncn(CC(=O)c4ccccc4)c(=O)c23)C1	1	4	49*	0
O=C(CN1CCN(C2CCCCC2)CC1)Nc1ccc(Br)cc1	0	5	10	0
Cc1c2oc3c(C)ccc(C(=O)OC(C)C4NC(=O)C(C(C)C)N(C)C(=O)CN(C)C(=O)C5CCCN5C(=O)C(C(C)C)NC4=O)c3nc-2c(C(=O)OC(C)C2NC(=O)C(C(C)C)N(C)C(=O)CN(C)C(=O)C3CCCN3C(=O)C(C(C)C)NC2=O)c(N)c1=O (stereo not drawn)	0	-2	96*	3
CC(C)(C)c1ccc(-c2nc3ccccc3c(=O)[nH]2)cc1	0	-7	83*	-1
Cc1nccn1CCNC(=O)c1cccn(C)c1=O	0	7	0	1
CCN(c1ccc(OC)cc1)c1c(-c2ccccc2)c(=O)c1=O	0	12	48*	0
COc1cnc(-c2ccccn2)nc1-c1ccccc1	-1	18	40*	3
COc1cc2nc(Nc3ccc(N4CCOCC4)cc3)nc(Nc3ccccc3)c2cc1OC	0	8	6	2
O=C1NC(=O)N(c2cccc(F)c2)C(=O)/C1=C/c1ccc(I)o1	0	78*	11	1
COc1ccccc1N=c1scc(-c2ccc3c(c2)NC(=O)CO3)n1CC1CCCO1 (stereo not drawn)	1	26	1	4
Cc1ccc(C(C)C)c(OCC(=O)Nc2ccc(C(=O)Nc3cccc4ccccc34)cc2)c1	0	12	60*	1
Nc1nc(NCc2ccccc2)cc(-c2ccc3[nH]ccc3c2)n1	0	0	34*	-1
COc1cccc(CNCc2ccncc2)c1	0	2	6	-1
CCCc1ccc(C#N)c(SCC(=O)Nc2ccc(C(=O)O)cc2)n1	0	-5	0	1
CN1CCN(c2nc(-c3ccc(C(C)(C)C)cc3)nc3ccccc23)CC1	-1	9	82*	-2
Cc1ccc2c(c1)-c1c(sn(-c3ccc(C)c(Cl)c3)c1=S)C(C)(C)N2C	0	9	7	1
COC(=O)c1c(OC2Cc3ccccc3C2)cc(=O)n2c1CCN(C1CCSC1)CC2 (stereo not drawn)	0	11	1	-1
Cc1cc(N2CCCCC2)nc(NCCNC(=O)/C=C/c2ccccc2)n1	0	-1	38*	-2
O=C1OCCN1c1ccc(Nc2nccc(-c3cncc(N4CCOCC4)c3)n2)cc1	0	0	39*	1
COc1ccc(-c2c(Nc3cccc(SC)c3)c(=O)c2=O)cc1	1	15	61*	1
SMILES	FBW7 act	MITF inh	TEAD-YAP block	GPR151 ag
CCN(CC)c1ccc(/C=N/NC(=O)c2cc(C)oc2C)c(O)c1	-1	10	53*	-4
O=C(Cn1ncn2c(cc3ccccc32)c1=O)Nc1cccc(F)c1	0	-15	-13	0
O=C(CN1CCN(Cc2ccccc2)CC1)Nc1ccccc1	1	1	-5	3
CNC(=O)c1ccccc1Nc1cc(NC(=O)Cc2c(Cl)cccc2Cl)ncc1C(F)(F)F	0	12	56*	-1
COc1ccc(NS(=O)(=O)c2ccc(S(=O)(=O)N3CCOCC3)cc2)cc1	0	2	-1	0
O=C(Nc1ccc2c(c1)OCCO2)c1ccc(C(=O)Nc2ccc3c(c2)OCCO3)nc1	0	12	65*	3
COc1cccc(C2C(C(=O)Nc3ccccc3)=C(C)N=c3s/c(=C/c4c[nH]c5ccccc45)c(=O)n32)c1 (stereo not drawn)	0	5	2	1
Cc1cc(C)c2c(c1)/C(=N/Nc1ccc(S(N)(=O)=O)cc1[N+](=O)[O-])CCC2	0	-2	0	1
Cc1ccc2nc(-c3ccc(NC(=O)/C=C\C(=O)O)cc3)sc2c1	0	-1	35*	0
O=C(CN1CCN(C/C=C/c2ccccc2)CC1)NCCCc1ccccc1	0	1	1	-1
CCn1ncc(C2=NOC(C(=O)NCc3ccco3)C2)c1C (stereo not drawn)	0	-20	45*	0
COc1cccc(CN2C[C@@H]3C[C@@H](c4ccc(F)c(F)c4)N4CCC[C@@]34C2=O)c1	0	-3	4	-2
CCOc1ccc(CN2CCN(C(=O)c3ccccc3F)CC2)cc1	0	30	40*	0
C(=Nc1ccc(N2CCOCC2)cc1)c1ccccc1	-1	14	65*	0
COc1cc(C(=O)Nc2ccccc2C(=O)Nc2cccc(C(=O)O)c2)cc(OC)c1OC	0	1	1	0
CN1CCN(c2ncnc3c2cnn3-c2ccc(Cl)cc2)CC1	0	-12	67*	-1
O=[N+]([O-])c1ccccc1S(=O)(=O)Nc1c(Cl)cc(Br)cc1Br	0	8	16	-1
COc1ccc(NC(=O)c2ccc(OC(C)C)cc2)cc1Cl	0	9	-26	-8
O=S(=O)(c1cccc2ccccc12)N1CCN(c2ncccn2)CC1	0	13	7	-1
CC(=O)NC1=NC(=O)/C(=C\c2ccc(I)o2)S1	0	75*	-3	1
Cc1cc(/C=C(/C#N)c2nc3ccccc3[nH]2)c(C)n1-c1cccnc1	0	3	59*	3
O=C(Nc1c2c(nn1-c1ccc(Cl)cc1)CS(=O)(=O)C2)C12CC3CC(CC(C3)C1)C2	0	-4	0	-1
C=CCN1C(=O)S/C(=C/c2cc(Cl)cc(OC)c2O)C1=O	0	-3	-12	2
CCc1ccc(CCC(=O)Nc2ncc(Cc3ccccc3F)s2)o1	0	11	15	-1
O=c1ccn2c(SCc3ccc(F)cc3)nnc2[nH]1	0	1	7	-3
SMILES	FBW7 act	MITF inh	TEAD-YAP block	GPR151 ag
Nc1nc2ccc(Oc3ccc4nc(N)sc4c3)cc2s1	0	16	33*	1
CCOc1ccc(NC(=O)c2cc(OC)c(OC)c(OC)c2)cc1	0	-2	55*	1
CCOC(=O)c1sc(NC(=O)c2cccnc2)c(C(=O)OCC)c1C	0	0	12	1
COc1cncc(-c2cnc3c(Nc4cc(OC)c(OC)c(OC)c4)nccn23)c1	0	28	57*	1
O=C(NCc1ccccc1)N1CCC(n2cnc3cccnc32)CC1	0	14	7	-1
c1ccc(CN2CCC(Nc3nc(NC4CC4)c4ncn(-c5ccsc5)c4n3)CC2)cc1	0	-7	36*	0
CCc1ccc(C=Nc2cccc(S(=O)(=O)N3CCOCC3)c2)cc1	0	1	6	-1
Cc1ccc(S(=O)(=O)Nc2ccccc2C(=O)Nc2nc3ccc(Cl)cc3s2)cc1	0	-11	2	1
CCN(CC)c1nc(Nc2ccc(-n3ccnc3)cc2)nc(Nc2cc(OC)c(OC)c(OC)c2)n1	0	12	75*	-1

Screening data from PubChem.
